Sampled rows, rich in hits. Any-hit rate of the full collection: about 4.8%.
STAT1 activator = activators of IFN-gamma induced STAT1 signaling; NIH 3T3 STAT1-luciferase reporter, luminescence; 100% = IFN-gamma alone, no compound; activation (% of control), % at 5.5 µM; 2.6% of 200,000 active; AID 932;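 active = activation above the screen-wide mean activation plus 3 SD, cut at about 130% in these data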;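 note: raw ratio to IFN-gamma control signal so 100% means no change and 0% no light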
Wee1 stabilizer = human Wee1 degradation inhibition, primary screen; AID 1321; P30291; reporter increase, % at 5 µM; HeLa Luc-Wee1K328M stability, luciferase luminescence; 100% = proteasome inhibitor MG132 effect; 1.2% of 220,000 active;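 active = activation above the mean of all tested compounds plus 3 SD, set per screening run, cut at about 8.8% in these data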;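 note: cells exposed to compound for 20 h before luminescence read; 0% = DMSO alone and 100% = MG132 at 30 µM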
Target sequence (P30291 whole entry K328M): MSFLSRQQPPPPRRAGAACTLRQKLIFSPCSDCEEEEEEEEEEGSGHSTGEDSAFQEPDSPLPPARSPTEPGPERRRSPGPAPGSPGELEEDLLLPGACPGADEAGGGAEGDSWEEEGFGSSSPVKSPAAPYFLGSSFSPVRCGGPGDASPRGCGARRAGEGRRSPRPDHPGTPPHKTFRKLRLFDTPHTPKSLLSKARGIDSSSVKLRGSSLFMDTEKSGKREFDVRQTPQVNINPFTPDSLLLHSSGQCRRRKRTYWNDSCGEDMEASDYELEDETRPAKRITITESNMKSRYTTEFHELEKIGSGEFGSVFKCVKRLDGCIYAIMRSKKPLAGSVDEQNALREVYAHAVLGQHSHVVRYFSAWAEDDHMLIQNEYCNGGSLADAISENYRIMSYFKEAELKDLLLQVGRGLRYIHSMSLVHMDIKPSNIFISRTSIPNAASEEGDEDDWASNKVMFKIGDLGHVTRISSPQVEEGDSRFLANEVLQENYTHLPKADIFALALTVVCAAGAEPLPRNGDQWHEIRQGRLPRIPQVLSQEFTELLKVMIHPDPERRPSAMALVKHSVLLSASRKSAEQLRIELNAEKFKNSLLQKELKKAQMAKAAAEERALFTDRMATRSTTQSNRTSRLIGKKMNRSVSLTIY
APP 5'UTR act = APP 5'UTR luciferase reporter activation | AID 1276 | 1% of 190,000 active | SH-SY5Y APP 5'UTR luciferase reporter, luminescence; zero percent = DMSO vehicle wells | activation, % at 2 µM;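 active = activation above a set limit, based on mean plus 3 SD of controls, cut at about 140% in these data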
NF-kB expr up = raises NF-kB expression in human neuronal cells; fold change at 12.5 µM; NF-kB reporter expression; stronger effect = higher value; 1.6% of 190,000 active; in the data active = fold change above about 3.3
Hsp70 activator = switches on Hsp70 transcription. 0.04% of 200,000 active. AID 1203. activation, % at 10 µM. HeLa Hsp70 promoter luciferase reporter, luminescence; scaled: vehicle 0, proteasome-inhibitor control 100%;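 active = activation above the mean across all tested compounds plus 3 SD, cutoff set per campaign, cut at about 5.5% in these data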;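 note: 100% = MG132 at 30 µM as the positive control and 0% = DMSO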
APP transl inh = APP translation inhibition; 0.82% of 190,000 active; AID 1285; SH-SY5Y APP 5'UTR-luciferase reporter, luminescence; inhibition, % at 2 µM;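 active = inhibition above a set limit, derived from the sample mean plus 3 SD, cut at about 45% in these data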
* = called active by the depositor; . = not tested or not shown.

SMILES | STAT1 activator | Wee1 stabilizer | APP 5'UTR act | NF-kB expr up | Hsp70 activator | APP transl inh
COc1ccc(C(=O)OCCCN(C)C)cc1OC | 101.6 | 0.8 | -20.5 | 0.98 | -0.1 | 20.5
N=C1C(c2nc3ccccc3s2)=C(O)CN1c1ccccc1 | 149.0* | 0.1 | 17.4 | 1.61 | 0.2 | -17.4
Cc1cc(C(=O)Nc2nc3c(s2)CCCC3)cs1 | 136.0* | 5.8 | 119.2 | 6.38* | 0.0 | -119.2
COc1ccccc1-c1nnc(NC(=O)c2ccc3c(c2)OCO3)s1 | 96.3 | 0.8 | -46.1 | 1.02 | 0.2 | 46.1*
COC(=O)Cn1c(C)nc2ccccc21 | 102.9 | -0.5 | -4.4 | 0.89 | 0.3 | 4.4
O=C(/C=C/c1ccc(F)cc1)NCCCN1CCN(CCCNC(=O)/C=C/c2ccc(F)cc2)CC1 | 89.0 | -1.3 | -5.3 | 1.02 | -0.6 | 5.3
N#C/C(=C\c1ccccc1)C(=O)Nc1cc(S(=O)(=O)N2CCOCC2)ccc1N1CCCC1 | 94.8 | 6.4 | 14.1 | 0.87 | -0.6 | -14.1
O=C(Nc1cccc(O)c1)c1noc2c1CCc1ccccc1-2 | 83.6 | 4.5 | 195.0* | 6.11* | -0.3 | -195.0
N#Cc1ccc(N/N=C/c2cn(-c3ccccc3)nc2-c2ccccc2)c([N+](=O)[O-])c1 | 102.6 | 2.5 | -75.3 | 1 | -0.2 | 75.3*
COc1ccc2c(c1)nc(N)n2Cc1ccccc1 | 96.0 | -0.4 | -15.2 | 0.76 | -0.3 | 15.2
Brc1cc2c(cc1/C=N/Nc1nc3ccccc3s1)OCO2 | 131.9* | -1.5 | 29.7 | 1.7 | 0.1 | -29.7
CC(C)(C)c1csc(NC(=O)c2cccs2)n1 | 130.2* | 2.4 | 122.4 | 2.51 | 0.1 | -122.5
O=C(Nc1ccc2oc(-c3ccccc3F)nc2c1)c1cncc(Br)c1 | 119.2 | 2.4 | 11.2 | 1.65 | 0.2 | -11.2
CCS(=O)(=O)N1Cc2ccccc2CC1C(=O)Nc1ccccc1OC (centres undefined) | . | 0.3 | . | . | . | .
CCOC(=O)c1ccc2nc(NC(=O)C(C)C)sc2c1 | 144.7* | 3.0 | 121.6 | 4.2* | -0.2 | -121.6
Cc1ccc(S(=O)(=O)N(C)CC(=O)OCC(=O)NC(=O)Nc2ccc3c(c2)OCCO3)cc1 | 112.9 | 2.8 | -16.2 | 1.16 | -0.1 | 16.2
Cc1occc1C(=O)Nc1cccc([N+](=O)[O-])c1 | 102.4 | -0.7 | 9.9 | 1.29 | -0.1 | -9.9
Cc1ccc(C(=O)Nc2nnc(C)s2)cc1 | 116.4 | 5.7 | 85.8 | 2.78 | -0.1 | -85.8
CCCCn1c(CN2CCN(c3cccc(Cl)c3)CC2)nc2c1c(=O)[nH]c(=O)n2C | 114.3 | 7.5 | -84.7 | 0.64 | 0.1 | 84.7*
Cc1ccc(C)c(S(=O)(=O)N2CCN(Cc3ccc(O)c4ncccc34)CC2)c1 | 100.7 | 9.3* | -56.3 | 1.82 | -0.5 | 56.3*
COc1cc(/C=N\NC(=O)c2ccc(=O)[nH]n2)cc(OC)c1OC | 91.9 | -1.6 | -10.2 | 3.55* | -0.3 | 10.2
C/C(CC(=O)Nc1ccc(OCc2ccccc2)cc1)=N\NC(=O)C(=O)Nc1ccccc1C | 108.8 | -3.8 | 5.8 | 1.25 | -0.3 | -5.8
CN1C/C(=C/c2cccnc2)C(=O)/C(=C/c2cccnc2)C1 | 93.6 | 4.8 | -88.7 | 1.52 | -0.3 | 88.7*
O=C(Oc1ccc(Cl)c2ccccc12)N1CCCCC1 | 103.0 | -1.0 | 9.6 | 1.54 | -0.2 | -9.6
O=C(N/N=C/c1ccc(Br)s1)c1ccccn1 | 137.4* | 2.3 | 99.6 | 3.47* | -0.2 | -99.6
SMILES | STAT1 activator | Wee1 stabilizer | APP 5'UTR act | NF-kB expr up | Hsp70 activator | APP transl inh
Nc1cccc(/C=C/C(=O)O)c1 | . | -2.3 | . | . | . | .
Cc1ccc2nc(-c3ccccc3N)[nH]c2c1 | 77.9 | 3.8 | 198.2* | 1.07 | 0.0 | -198.2
c1ccc(-c2cn(-c3ccccc3)c3[n+]2CCS3)cc1 | 79.7 | -3.4 | 4.6 | 1.05 | -0.2 | -4.6
Cc1cccc(NC(=O)Cc2noc3ccccc23)c1 | 139.7* | -1.9 | 38.3 | 2 | -0.3 | -38.3
Nc1cccc2c1C(=O)N(Cc1cccc(Cl)c1)C2=O | 97.3 | 11.2* | 21.5 | 1.09 | -0.3 | -21.5
COc1ccc(N2CCc3c(C)nc4c(OC)cccc4c32)cc1 | 94.1 | 5.5 | -86.1 | 1.25 | 0.2 | 86.1*
CC(C)c1ccc(-c2nnn(CCC(=O)O)n2)cc1 | 56.8 | -2.0 | -82.3 | 0.39 | -0.5 | 82.3*
O=C(O)CCn1nnc(-c2cccs2)n1 | 100.3 | -4.4 | -4.2 | 1.29 | 0.1 | 4.2
CCOc1cc(/C=N/O)ccc1OCc1ccc(C)cc1 | 129.9* | 0.7 | 17.5 | 1.53 | -0.1 | -17.5
CCCCCOC(=O)C1=C(C)Nc2ncnn2C1c1cccs1 (centres undefined) | 91.8 | 0.4 | 2.5 | 0.41 | -0.4 | -2.5
COCC(C)n1c(C)cc(C(=O)COC(=O)c2n[nH]c3ccccc23)c1C (centres undefined) | 115.8 | -0.6 | 143.0* | 0.7 | 0.0 | -143.0
Cc1ccc(CSCC(=O)NCCc2ccccc2)cc1 | 100.6 | 2.2 | 26.5 | 1.39 | -0.1 | -26.5
CC(=O)NC(=S)Nc1ccc(NC(=O)COc2ccc(C(C)C)cc2)cc1 | 92.5 | -4.5 | 9.6 | 1.17 | -0.2 | -9.6
Cc1ccc2nc(N3CCCCC3)c(C=O)c(=O)n2c1 | 102.9 | 3.9 | -3.9 | 1.09 | -0.1 | 3.9
Brc1ccc(COn2ccnc2)cc1 | 99.0 | 1.2 | 11.8 | 1.05 | -0.2 | -11.8
CCNc1nnc(CCn2nc(C)c(Br)c2C)s1 | 97.9 | 1.0 | -18.7 | 1.24 | -0.3 | 18.7
CCOc1ccc2nc(NC(=O)NC3CCCCC3)sc2c1 | 112.0 | -0.9 | 35.1 | 1.28 | -0.4 | -35.1
CCOc1ccc2nc(NC(=O)c3ccccn3)sc2c1 | . | -1.3 | . | . | . | .
O=C1CN(C(=O)COC(=O)c2oc3ccccc3c2COc2ccccc2)c2ccccc2N1 | 101.8 | -1.7 | -45.4 | 1.16 | -0.3 | 45.4*
Cc1ccc(C)c(NC(=O)c2ccc(S(=O)(=O)C(F)F)cc2)c1 | 96.8 | -2.8 | -7.8 | 1.24 | -0.5 | 7.8
O=C(Nc1nc2ccc(S(=O)(=O)N3CCOCC3)cc2s1)c1cccs1 | 102.0 | 10.2* | 6.4 | 2 | 0.1 | -6.4
COC(=O)/C(C#N)=C/c1ccc(OC(=O)c2ccccn2)cc1 | 112.6 | -0.3 | 19.3 | 1.41 | 0.1 | -19.3
CCc1ccc(-c2nnn(CCC(=O)OC)n2)cc1 | 80.2 | 0.6 | -48.5 | 0.44 | -0.3 | 48.5*
CCCCC(=O)Nc1ccccc1C(=O)OCC(=O)c1ccc2c(c1)OCCO2 | 132.5* | -0.3 | 70.0 | 0.84 | -0.2 | -70.0
COc1ccc(S(=O)(=O)N2Cc3ccccc3CC2C(=O)Nc2nccs2)cc1OC (centres undefined) | 115.5 | 1.2 | 162.9* | 1.35 | -0.3 | -162.9
